SMILES strings stand for the structures. Inconclusive results are not listed. A number with no mark means an inactive call. Active and inactive are the calls of the source. Unless noted, calls follow the shape of the dose curve; as a rule, active = well fitted curve in the direction sought with a large enough effect; inconclusive = small, poorly fitted or top-dose-only effect, or another doubt; inactive = no such curve, though single readings can be large; an effect the other way counts as inactive or inconclusive.

The nature of assay [1]: qHTS for Inhibitors of Plasmodium falciparum (DD2) proliferation (AID 504314). Also: potency is read from the fitted curve at half-maximal effect. The method, boiled down: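 SYBR Green DNA-fluorescence growth assay: infected RBCs at 0.3% parasitemia, 2.5% hematocrit, 72 h compound exposure, 37C, 5% CO2; overnight lysis with dye at RT; normalized to 0.29 uM artemisinin and vehicle.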
For orientation: qHTS replaces the single test concentration by a dilution series.

Assay [2] in a line: qHTS for Inhibitors of Plasmodium falciparum (7G8) proliferation (AID 504316). Also: nearly all actives have a fitted effect of over 65% in size. Also: potency is read from the fitted curve at half-maximal effect. The method, boiled down: (§1)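 Parasite growth measured as SYBR Green DNA fluorescence (ex 485, em 535 nm) after overnight lysis following 72 h culture at 37 °C, 0.3% parasitemia, 2.5% hematocrit. Values normalized against DMSO and 0.29 uM artemisinin controls, with plate-stack correction.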
Assay [3] in a line: qHTS for Inhibitors of Plasmodium falciparum (HB3) proliferation (AID 504318). Also: nearly all actives have a fitted effect of over 60% in size. Also: potency is read from the fitted curve at half-maximal effect. In outline:
as §1

Assay [4] in a line: qHTS for Inhibitors of Plasmodium falciparum (CP250) proliferation (AID 504320). The method, boiled down:
as §1

Assay [5] deals with Atrial natriuretic peptide receptor 1 (Homo sapiens) (UniProt P16066). Briefly: Natriuretic polypeptide receptor (hNpr1) antagonism - Pilot CMLD screen (AID 1347052; calls by dose curve;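 also: cGMP level read as GloSensor luciferase luminescence after agonist stimulation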; also: potency is read from the fitted curve at half-maximal effect).
Chain of Atrial natriuretic peptide receptor 1 (Homo sapiens) (P16066 whole entry, looked up): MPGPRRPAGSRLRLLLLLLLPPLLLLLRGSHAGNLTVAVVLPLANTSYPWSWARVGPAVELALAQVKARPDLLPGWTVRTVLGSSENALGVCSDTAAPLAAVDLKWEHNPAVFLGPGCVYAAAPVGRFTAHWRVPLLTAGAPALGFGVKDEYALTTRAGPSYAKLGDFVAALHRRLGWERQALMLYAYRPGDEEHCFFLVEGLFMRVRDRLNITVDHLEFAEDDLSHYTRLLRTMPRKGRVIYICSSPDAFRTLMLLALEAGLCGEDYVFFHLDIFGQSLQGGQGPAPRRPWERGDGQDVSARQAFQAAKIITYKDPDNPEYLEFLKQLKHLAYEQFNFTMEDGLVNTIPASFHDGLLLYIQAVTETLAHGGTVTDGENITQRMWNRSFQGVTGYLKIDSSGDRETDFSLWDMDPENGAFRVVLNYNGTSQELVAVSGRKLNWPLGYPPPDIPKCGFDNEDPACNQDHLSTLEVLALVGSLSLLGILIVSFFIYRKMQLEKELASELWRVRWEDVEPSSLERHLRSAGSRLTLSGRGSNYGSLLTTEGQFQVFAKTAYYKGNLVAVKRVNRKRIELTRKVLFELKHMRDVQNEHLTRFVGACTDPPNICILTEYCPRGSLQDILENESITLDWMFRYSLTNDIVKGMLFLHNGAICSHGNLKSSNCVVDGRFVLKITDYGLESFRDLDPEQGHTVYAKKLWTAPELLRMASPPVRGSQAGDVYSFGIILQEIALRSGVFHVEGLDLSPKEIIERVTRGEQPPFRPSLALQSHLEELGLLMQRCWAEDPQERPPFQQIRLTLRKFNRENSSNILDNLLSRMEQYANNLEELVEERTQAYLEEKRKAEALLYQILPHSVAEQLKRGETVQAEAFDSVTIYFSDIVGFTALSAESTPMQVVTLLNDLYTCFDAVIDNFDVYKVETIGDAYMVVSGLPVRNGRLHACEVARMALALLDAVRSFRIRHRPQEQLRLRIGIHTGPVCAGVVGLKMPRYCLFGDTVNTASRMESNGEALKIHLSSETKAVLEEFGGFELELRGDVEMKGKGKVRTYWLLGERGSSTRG

`COC(=O)C1=C(C)N(Cc2ccccc2)C(=NCCc2c[nH]c3ccccc23)NC1c1ccc(Br)cc1` (centres undefined): the Potency entry in assay [1], in assay [2], in assay [3], in assay [4] and in assay [5] was “inactive” in each case.

With `CCOC(=O)NN=C1C[C@@H](O)[C@@H](O)[C@@H]2[C@H]3C(=O)N(Cc4ccc5c(c4)OCO5)C(=O)[C@@H]3CC[C@H]12`, the Potency entry in assay [1], in assay [2], in assay [3], in assay [4] and in assay [5] was “inactive” in each case.

Turning to `CCC(=O)OC1(C)C(=O)C=C2C=C(CCCC(=O)OC)OC=C2C1=O` (centres undefined), the Potency entry in assay [1], in assay [2], in assay [3], in assay [4] and in assay [5] was “inactive” each time.

In the case of `CCN1C(=O)NC(c2cccs2)C(C(C)=O)=C1C` (centres undefined), the Potency result in assay [1], in assay [2], in assay [3], in assay [4] and in assay [5] was “inactive” in each case.

Take `O=C1CCC=C1C(O)c1ccc2c(c1)OCO2` (centres undefined): the Potency entry in assay [1], in assay [2], in assay [3], in assay [4] and in assay [5] was “inactive” each time.

As to `CCC(=O)OC1(C)C(=O)C=C2C=C(c3ccsc3)OC=C2C1=O` (centres undefined), the Potency result in assay [1], in assay [2], in assay [3], in assay [4] and in assay [5] was “inactive” in each case.

As for `CCOC(=O)CN1C(=O)NC(c2ccccc2)C(C(C)=O)=C1C` (centres undefined), the Potency result in assay [1], in assay [2], in assay [3], in assay [4] and in assay [5] was “inactive” throughout.

In the case of `C=CC[C@@](C(C)=O)(C(=O)OC)[C@@H](NC(=O)OC(C)(C)C)c1ccccc1`, the Potency entry in assay [1], in assay [2], in assay [3], in assay [4] and in assay [5] was “inactive” throughout.

For `CC(C)=CCCC(C)=CCON=C1C[C@@H](O)[C@@H](O)[C@@H]2[C@H]3C(=O)N(C[C@@H]4CCCO4)C(=O)[C@@H]3CC[C@@H]12`, the Potency entry in assay [1], in assay [2], in assay [3], in assay [4] and in assay [5] was “inactive” throughout.

For the compound `CCN1C(=NCCCCO)NC(c2cccc(C(F)(F)F)c2)C(C(=O)OC)=C1C` (centres undefined), the Potency result in assay [1], in assay [2], in assay [3], in assay [4] and in assay [5] was “inactive” each time.

As for `CCCCC1=CC2=CC(=O)C(C)(O)C(=O)C2=CO1` (centres undefined), the Potency result in assay [1], in assay [2], in assay [3], in assay [4] and in assay [5] was “inactive” throughout.

`C[C@H]1COc2c(N3CCN(C)CC3)c(F)cc3c(=O)c(C(=O)NCc4ccco4)cn1c23`: the Potency result in assay [1], in assay [2], in assay [3], in assay [4] and in assay [5] was “inactive” in each case.

Take `C=CCCCN1C(=O)NC(c2ccccc2)C(C(=O)OC)=C1C` (centres undefined): the Potency entry in assay [1], in assay [2], in assay [3], in assay [4] and in assay [5] was “inactive” in each case.

For the compound `COC(=O)[C@@H]1CC[C@H](C)[C@@H](c2ccc(C)cc2)N1C(=O)c1ccc(C=NOC[C@@H](O)[C@H]2O[C@@H]3OC(C)(C)O[C@H]3[C@@H]2O)cc1`, the Potency result in assay [1], in assay [4] and in assay [5] was “inactive” throughout. The Potency in assay [2] is 1200 nM (active).

As to `CC1=C[C@@H](COCc2ccccc2)O[C@@]2(C1)C(=O)N(Cc1ccc(Br)cc1)c1ccccc12`, the Potency entry in assay [1], in assay [2], in assay [4] and in assay [5] was “inactive” each time.

On to `C[C@@H]1C=CCCO[C@]12C(=O)N(Cc1ccc(Br)cc1)c1ccccc12`, for which the Potency entry in assay [1], in assay [2], in assay [4] and in assay [5] was “inactive” each time.

Take `COC(=O)C(c1ccc(OC)c(OC)c1)C1c2ccccc2C=C(C)N1C(=O)OC` (centres undefined): the Potency result in assay [1], in assay [2], in assay [4] and in assay [5] was “inactive” in each case.

Consider `COc1ccc2c(c1)[C@@]1(OCCC=C[C@@H]1C)C(=O)N2CC=C(C)CCC=C(C)C`, for which the Potency entry in assay [1], in assay [3], in assay [4] and in assay [5] was “inactive” each time.

For the compound `C=CC(=O)N1C(=O)c2ccccc2S1(=O)=O`, the Potency entry in assay [1], in assay [3] and in assay [4] was “inactive” in each case. Further, the Potency in assay [5] is 2990 nM (active).

In the case of `COC(=O)C1=C(C(=O)OC)[C@@H]2N(C)c3ccccc3[C@@]23CCC(=O)N(Cc2ccco2)C3=N1`, the Potency result in assay [1], in assay [2], in assay [4] and in assay [5] was “inactive” each time.

With `C=CC1=C2C=C(C3CC3)N(CC3CC3)C=C2C(=O)C(C)(OC(=O)c2ccco2)C1=O` (centres undefined), the Potency result in assay [1], in assay [2], in assay [4] and in assay [5] was “inactive” throughout.

For `Cc1cccc(C)c1Nc1oc(-c2ccccc2)nc1-c1cccc2ccccc12`, the Potency result in assay [1], in assay [3], in assay [4] and in assay [5] was “inactive” in each case.

With `C=CCC12C=C(OC)C(=O)C(C1=O)C1c3ccccc3CC12` (centres undefined), the Potency result in assay [1], in assay [3], in assay [4] and in assay [5] was “inactive” in each case.

As to `COc1cc2c(cc1OC)[C@@H]1O[C@](CCCCN3C(=O)c4ccccc4C3=O)(C2)OC2=C1C(=O)OC1(CCCCC1)C2`, the Potency in assay [1] is 1690 nM (active); in assay [3], 1900 nM (active). Also, the Potency entry in assay [4] and in assay [5] was “inactive” each time.

As to `COc1ccc2c(c1)[C@@H](NC(=O)C(F)(F)F)[C@@H]1CCCC[C@]21c1ccccc1`, the Potency result in assay [1], in assay [2], in assay [4] and in assay [5] was “inactive” in each case.

In the case of `Cc1cc(C)c(-c2cc([C@H](C)ON=C[C@@H](C)[C@H](OCc3ccccc3)C(C)C)on2)c(C)c1`, the Potency result in assay [1], in assay [3], in assay [4] and in assay [5] was “inactive” in each case.

As for `COC(=O)CCC(=O)OC1(C)C(=O)C=C2C=C(C3CC3)N(CCc3c[nH]c4ccccc34)C=C2C1=O` (centres undefined), the Potency entry in assay [1], in assay [2], in assay [4] and in assay [5] was “inactive” in each case.

For `COCCN1C(=O)N[C@@H](c2ccccc2)[C@H](C(C)=O)[C@H]1C`, the Potency entry in assay [1], in assay [3], in assay [4] and in assay [5] was “inactive” in each case.

As for `COc1ccc2c(c1)O[C@@H](c1ccc3c(c1)OCO3)[C@H](OC(=O)Nc1ccc(OC(F)F)cc1)C2=O`, the Potency result in assay [1], in assay [3], in assay [4] and in assay [5] was “inactive” in each case.

The values are drawn from PubChem BioAssay (NCATS).
